Assay results taken from PubChem BioAssay.

These compounds were tested against Dual specificity protein phosphatase 6 (Homo sapiens) (UniProt Q16828) (assay: DUSP6 inhibitors restoring Erk phosphorylation by chemical complementation, primary imaging in DUSP6-transfected HeLa (AID 609;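 further: phospho-Erk level distribution per well compared with pooled transfected vehicle control wells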)). Conditions: HeLa MKP-3 transfected, phospho-Erk imaging KS statistic; at 10 µM; hits give high values; cells stimulated with TPA for 15 min;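 active means compounds giving at least 50% inhibition in the cell-based MKP-3 phosphatase rescue imaging test; inactive means the rest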.
Dual specificity protein phosphatase 6 (Homo sapiens), sequence (Q16828 whole entry, looked up): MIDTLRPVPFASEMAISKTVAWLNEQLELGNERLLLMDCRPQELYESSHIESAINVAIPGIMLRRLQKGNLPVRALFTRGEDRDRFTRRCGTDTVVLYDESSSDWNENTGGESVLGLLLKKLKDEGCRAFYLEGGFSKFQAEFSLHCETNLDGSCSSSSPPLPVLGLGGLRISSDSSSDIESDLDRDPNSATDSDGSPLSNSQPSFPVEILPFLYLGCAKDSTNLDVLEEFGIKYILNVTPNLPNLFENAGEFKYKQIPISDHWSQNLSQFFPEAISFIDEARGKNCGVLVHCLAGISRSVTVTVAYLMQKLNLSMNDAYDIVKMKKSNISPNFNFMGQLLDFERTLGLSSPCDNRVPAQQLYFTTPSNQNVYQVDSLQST

inhibition, inactive:
CN1CCN(C(=O)CSc2nc(-c3cccs3)ccc2C#N)CC1 6.04%
O/N=C1\CCc2cc(Cl)ccc21 -0.159%
CC(C)CC(C(=O)O)C(C)CC(=O)Nc1ccn(-c2ccccc2)n1 (stereo unspecified) 15.1%
CCCOc1ccc(N2C(=O)CC(N(CCC)C(=O)CCC(=O)O)C2=O)cc1 (stereo unspecified) 7.7%
CCCCC(C(=O)O)C(C)CC(=O)Nc1cccc(C(=O)O)c1 (stereo unspecified) 18.6%
CC(C)C1Cc2c(C#N)c(N)n(C)c(=S)c2CO1 (stereo unspecified) -8.76%
O=C(O)CC(NC(=O)COc1ccc(Cl)cc1Cl)C(=O)O (stereo unspecified) -9.66%
O=C1C(=O)N(CCN2CCOCC2)C(c2ccccn2)/C1=C(/O)c1ccccc1 (stereo unspecified) -0.159%
C=CCOC(=O)C1=C(C)NC(SCC(=O)N(CC)CC)=C(C#N)C1c1ccco1 (stereo unspecified) -5.89%
CN1CCc2c(sc3ncn4nc(-c5ccccc5O)nc4c23)C1 9.39%
CN(C)c1ccc(-c2nn3c(-c4ccc(Cl)cc4)nnc3s2)cc1 19.1%
O=c1oc2c3c4c(cc2c(C(F)(F)F)c1CCN1CCOCC1)CCCN4CCC3 -4.78%
c1ccc(N2CCN(c3nc(-c4ccccn4)nc4ccccc34)CC2)cc1 -5.26%
Fc1ccc2[nH]c3c(N4CCN(Cc5ccc6c(c5)OCO6)CC4)ncnc3c2c1 -1.12%
COc1ccc(OCC(=O)N2CCN(C(=O)c3cccc4ccccc34)CC2)cc1 3.66%
C=CCc1cccc(/C=N/c2ncn[nH]2)c1O 11.9%
